# From the supplement of paper PMC10338343
# ± gives the standard deviation. Whole data set: some 3,000 sequences, median “pre-steady-state target cleavage rate” near 0.0079, cut for the highest 2% near 0.2. The full list was thinned out, with the highest values kept by preference.
# Tested on: MILI (PIWIL2) piRISC loaded with piRNA #2 (26 nt)
# Assay: pre-steady-state target cleavage rate (min^-1); MIWI and MILI are mouse PIWI proteins and EfPiwi is from a freshwater sponge; tags in brackets are library labels; higher = faster piRNA-guided slicing of the target
# Details: guide: piRNA #2 5'p-UUAGGUAACCCAGUAGAUCCAGAGGA; auxiliary factor: 500 nM mouse GTSF1
# Method: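 Cleave-'n-Seq: a library of target RNAs (target site embedded in constant flanks, ACAGCATTCCGCGTTAGTGATATCCG... 5' flank; DNA-blocked outside the site) at 0.1 nM was incubated with 1 nM active mouse MILI or MIWI piRISC (synthetic 5'-monophosphorylated piRNA guide) with or without 500 nM mouse GTSF1 at 33 °C for 1 min to 16 h. Uncleaved targets were sequenced and normalised to non-target controls, and the pooled three trials were fitted to a burst-and-steady-state model to give the pre-steady-state cleavage rate (min^-1; k3 is constrained to at most 1e-4). Sequence is the target site only; target names encode pairing extent (gX:gY) and contiguous / 1-mismatch / 2-mismatch / bulge geometry. Fits with R² ≤ 0 are excluded.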
row,Sequence,pre-steady-state target cleavage rate
1,CUUAAGGAGACCUAGUACGGGUUACCUAA,< 0.0001
2,CUUAUCCUCUGGAUCUACUGGGUUACGCUAA,0.174 ± 0.026
3,CUUAUCCUCUGCAUCUACUGGGUUACGUAA,0.483 ± 0.2
4,CUUAACCACUGGUUCUACUGGGUUACCUAA,0.112 ± 0.019
5,CUUAACCUCUGGAUCUUCUGGGUAACCUAA,0.0414 ± 0.016
6,CUUAUCCUCUGGAUCUACUGGGUUUCGUAA,0.171 ± 0.071
7,CUUAACCUCUGCAUCUACUGGGUUACCUUA,0.178 ± 0.048
8,CUUAACCUCUGGAACUACUGGGUUACCUAA,0.133 ± 0.03
9,CUUAAGCUCUGGAUGUAGUGGGUUACCUAA,0.061 ± 0.011
10,CUUAACCUCUGCAUCUACUGGGUUACCUAA,0.185 ± 0.036
11,CUUAUCCUCAGCAUCUACUGGGUUACCUAA,0.271 ± 0.06
12,CUUAACCUCUGGAACUUCUGGGUUACCUAA,0.103 ± 0.028
13,CUUAACCUCUGGGUCUACUGGGUUACCUAA,0.169 ± 0.029
14,CUUAACCUCUGGAUCUACUGGGUUACCUAAA,0.0972 ± 0.022
15,CUUAUCCUCUGUAUCUACUGGGUUACCUAA,0.0865 ± 0.015
16,CUUAAGCUCUGGAUUACUGGGUUACCUAA,0.0142 ± 0.0047
17,CUUAACCUCUGGAUCUACUGGGUUUACCUAA,0.0817 ± 0.019
18,CUUAAGGUCAGGUUCUACUGGGUUACCUAA,0.0166 ± 0.0093
19,CUUAAGCUCUGGAUCAACUGGGUUACCUUA,0.0336 ± 0.011
20,CUUAUCCUCUGGAUCUACUGGGUUACCAA,0.123 ± 0.022
21,CUUAUCCUCUGAGAUCUACUGGGUUACCUAA,0.106 ± 0.02
22,CUUAUGCUCUGGAUCUACUGGGUAACCUAA,0.0539 ± 0.012
23,CUUAAGGUCUGGAUCUACAGGGUUAGCUAA,0.0446 ± 0.012
24,CUUAUCCUCUGGAACUACUGGGUUAGCUAA,0.0654 ± 0.021

row,Sequence,pre-steady-state target cleavage rate
1,CUUAACCUCUGGUACUACUGGGUUACCUAA,0.256 ± 0.074
2,CUUAUCCUCUGGAUCUACUGGGUUCCCUAA,0.321 ± 0.13
3,CUUAUCCUCUGGAUCUACUGGGUUUACCUAA,0.107 ± 0.023
4,CUUAACCUCUGGAUCUCUGGGUUACCUAA,0.00889 ± 0.0054
5,CUUAACCUCUGGAUCUACUGGGUUUCCUAA,0.224 ± 0.062
6,CUUAACCUCUGGAUUCUACUGGGUUACCUAA,0.273 ± 0.093
7,CUUAAGCUCAGGAUCUACUGCGUUACCUAA,0.0105 ± 0.0058
8,CUUAACCUCUGGUUCUACUGGGUUACCUUA,0.3 ± 0.087
9,CUUAACCUCUGCAUCUACAGGGUUACCUAA,0.0773 ± 0.014
10,CUUAAGCUCUGGAUCUAGUGGGUUUCCUAA,0.0199 ± 0.0071
11,CUUAACACUCUGGAUCUACUGGGUUACCUAA,0.0824 ± 0.024
12,CUUAAGCACUGCAUCUACUGGGUUACCUAA,0.0725 ± 0.015
13,CUUAUCCUCUGGAUCUACUGGGUGACCUAA,0.0696 ± 0.014
14,CUUAUCCUCUGGAUCUACUGGGUUACCCUAA,0.132 ± 0.049
15,CUUAACCACUGGAUCAACUGGGUUACCUAA,0.0515 ± 0.014
16,CUUAUCCUCUCGAUCUACUGGGUUACCAAA,0.13 ± 0.025
17,CUUAUCCUCUCGAUCUACUGGGAUACCUAA,0.0565 ± 0.013
18,CUUAUCCUCUGGUAGUACUGGGUUACCUAA,0.103 ± 0.035
19,CUUAUCCUCUGGAUCUACUGGGUUACCUAC [g2:g26:cont:t1C],0.105 ± 0.014
20,CUUAAGCUCUGGUUCUACUGGGUUUCCUAA,0.219 ± 0.085
21,CUUAACCUCUGGAUCUAGUGGGAUACCUAA,0.0146 ± 0.0055
22,CUUAUCCUCUGGAACUACUGGGUUACCAAA,0.13 ± 0.044
23,CUUAACCUCUGGUUCUACUGGGUUACCAAA,0.134 ± 0.037
24,CUUAAGCUCUGGAUCUACUGGGCUUACCUAA,0.019 ± 0.0061

row,Sequence,pre-steady-state target cleavage rate
1,CUUAAGGAAUGGAUCUACUGGGUUACCUAA,0.0666 ± 0.015
2,CUUAAGGUCUGCAUCUACUGGGUUACCUAA,0.0733 ± 0.018
3,CUUAUCCUCUGGUCUACUGGGUUACCUAA,0.983 ± 0.34
4,CUUAACCUCUGGAUCUACUGGGUUAGCCUAA,0.15 ± 0.035
5,CUUAUCCUCUGGAUCUACUGGGUAACCUAA,0.0929 ± 0.021
6,CUUAUCCUCUGGUAUCUACUGGGUUACCUAA,1.05 ± 0.33
7,CUUAUCCUCUGGAUCAACAGGGUUACCUAA,0.0724 ± 0.01
8,CUUAACCUCUGGAUCUACUGGGUUAACCUAA,0.115 ± 0.024
9,CUUAAGGUCUGCAUCUACUGGGUAACCUAA,0.00707 ± 0.006
10,CUUAAGGAGACCUACUACUGUGGUUACCUAA,< 0.0001
11,CUUAUCCUCUGGAUCUAUUGGGUUACCUAA,0.139 ± 0.036
12,CUUAUCCUCUGGAUCUACUGGGUUCCUAA,0.239 ± 0.11
13,CUUAUCCUCUGGAUCUACUGGGUUUCCUAA,0.252 ± 0.072
14,CUUAAGCUCUGCAUCUACUGGGUUACCUAA,0.0767 ± 0.016
15,CUUAUCCUCUGGAUCUUCUGGGUUUCCUAA,0.258 ± 0.088
16,CUUAAGGACUGGAUCUACUGGGUAUACCUAA,0.0248 ± 0.016
17,CUUAUCCUCUGGAACUACUGGGUUUCCUAA,1.1 ± 0.56
18,CUUAAGGACUGGAUCUACUGGGUUACCUUAA,0.0243 ± 0.014
19,CUUAAGGAGAGGAUCUACUGGGUUACCUAA [g2:g20:cont:t1A],0.0156 ± 0.0072
20,CUUAACCUCUGCAUCUACUGGGUUUCCUAA,0.14 ± 0.059
21,CUUAAGCUCUGGAUCUUGUGGGUUACCUAA,0.00903 ± 0.0046
22,CUUAAGCUCUGGAUCUACUGGGUUUCGUAA,0.0193 ± 0.0086
23,CUUAACCUCUGGACUCUACUGGGUUACCUAA,0.0674 ± 0.018
